Where “and” joins values, the source holds several entries; their conditions need not be identical. Equal entries are not always repeated. Inconclusive results are not listed. A call without a number means that no potency is given here. Calls of active or inactive are those of the source. Calls follow the shape of the dose curve; as a rule, active = well fitted curve in the direction sought with a large enough effect in the repeat runs; inconclusive = weak or mixed curves; inactive = no such curve, though single readings can be large; an effect the other way counts as inactive or inconclusive. Residues, ends and D or L forms follow the SMILES beside them.

Sequence of Luciferin 4-monooxygenase (Photinus pyralis) (P08659 whole entry, looked up): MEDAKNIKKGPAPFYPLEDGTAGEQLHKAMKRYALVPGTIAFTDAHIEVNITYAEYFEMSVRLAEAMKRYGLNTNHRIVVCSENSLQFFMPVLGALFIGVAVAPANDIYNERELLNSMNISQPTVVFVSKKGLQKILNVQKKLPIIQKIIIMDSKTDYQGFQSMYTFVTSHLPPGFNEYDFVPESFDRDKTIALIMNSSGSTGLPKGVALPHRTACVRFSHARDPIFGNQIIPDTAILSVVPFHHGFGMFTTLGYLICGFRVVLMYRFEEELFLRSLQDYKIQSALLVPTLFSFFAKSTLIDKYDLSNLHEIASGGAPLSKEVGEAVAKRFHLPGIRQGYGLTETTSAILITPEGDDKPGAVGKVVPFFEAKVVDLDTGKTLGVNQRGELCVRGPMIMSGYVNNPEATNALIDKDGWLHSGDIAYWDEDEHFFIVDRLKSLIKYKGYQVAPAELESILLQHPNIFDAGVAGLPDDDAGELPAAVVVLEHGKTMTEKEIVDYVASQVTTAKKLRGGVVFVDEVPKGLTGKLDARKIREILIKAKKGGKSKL

Tested on in one assay: not listed separately
Kind of assay: qHTS assay to identify small molecule antagonists of the estrogen related receptor (ERR) signaling pathway from Tox21 library - cell viability counter screen (AID 1224834). Also: nearly all actives have a fitted effect of over 30% in size. Also: potency is read from the fitted curve at half-maximal effect. The settings on record: ERR reporter cells viability, CellTiter-Fluor, 17.5 h; series mostly up to 92.4 µM. In outline: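 Viability readout (CellTiter-Fluor fluorescence, 30 min at 37 C) multiplexed with the ERR assay; cells treated 17.5 h at 37 C with compounds delivered in DMSO.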
For `C[C@]12C=CC(=O)C=C1CC[C@@H]1[C@@H]2[C@@H](O)C[C@@]2(C)[C@H]1CC[C@]2(O)C(=O)CO`, the Potency entry was “inactive”.

With `CC(=O)NS(=O)(=O)c1ccc(N)cc1`, the Potency result is “inactive”.

In the case of `Nc1ccc(C(=O)O)cc1`, the Potency result is “inactive”.

`O=c1cc[nH]c(=S)[nH]1`: the Potency entry is “inactive”.

`C/C=C/c1ccc(OC)cc1`: the Potency result is “inactive”.

`CCCCC1C(=O)N(c2ccccc2)N(c2ccccc2)C1=O`: the Potency result was “inactive”.

As to `Cc1ccc(C)c(OCCCC(C)(C)C(=O)O)c1`, the Potency result is “inactive”.

On to `O=C(O)CCC(=O)O`, for which the Potency entry was “inactive”.

For the compound `CC(=O)Nc1nnc(S(N)(=O)=O)s1`, the Potency entry was “inactive”.

For the compound `COC(=O)[C@H](Cc1ccccc1)NC(=O)[C@@H](N)CC(=O)O` (H-Asp-Phe-OMe), the Potency result is “inactive”.

As for `CCCC(CCC)C(=O)O`, the Potency result is “inactive”.

Consider `COc1ccc2[nH]cc(CCNC(C)=O)c2c1`, for which the Potency result was “inactive”.

With `CC(=O)OCC(COC(C)=O)OC(C)=O`, the Potency result was “inactive”.

As for `Cn1c(=O)c2[nH]cnc2n(C)c1=O`, the Potency result is “inactive”.

As to `Nc1ccc(S(=O)(=O)c2ccc(N)cc2)cc1`, the Potency entry is “inactive”.

Take `OC(Cn1cncn1)(Cn1cncn1)c1ccc(F)cc1F`: the Potency entry is “inactive”.

For `C1N2CN3CN1CN(C2)C3`, the Potency result was “inactive”.

Regarding `CCCN(CCC)S(=O)(=O)c1ccc(C(=O)O)cc1`, the Potency result was “inactive”.

Regarding `NNC(=O)c1ccncc1`, the Potency entry is “inactive”.

Regarding `Cn1cc[nH]c1=S`, the Potency result is “inactive”.

Take `O=C1CN(/N=C/c2ccc([N+](=O)[O-])o2)C(=O)N1`: the Potency is 30.5 µM (active) and 61.1 µM (active).

Take `CCCCOC(=O)CC(CC(=O)OCCCC)(OC(C)=O)C(=O)OCCCC`: the Potency entry is “inactive”.

Consider `CCCCC(CC)COC(=O)/C=C/c1ccc(OC)cc1` (centres undefined), for which the Potency result is “inactive”.

Turning to `CC(C)(Oc1ccc(C2CC2(Cl)Cl)cc1)C(=O)O` (centres undefined), the Potency result was “inactive”.

As to `OCCc1ccccc1`, the Potency entry was “inactive”.

For the compound `NC(N)=NC(=O)c1nc(Cl)c(N)nc1N`, the Potency result was “inactive”.

For `NC(=O)c1ccccc1O`, the Potency entry was “inactive”.

`CC1(C)[C@@H]2CC[C@@]1(C)C(=O)C2`: the Potency result was “inactive”.

Regarding `Cc1cc(=O)n(-c2ccccc2)n1C`, the Potency entry is “inactive”.

Consider `CCOc1ccc(NC(=O)CC(C)O)cc1` (centres undefined), for which the Potency entry is “inactive”.

Regarding `NC(=O)c1cnccn1`, the Potency entry is “inactive”.

Regarding `O=c1ccc2ccccc2o1`, the Potency result was “inactive”.

As to `Cc1noc(NS(=O)(=O)c2ccc(N)cc2)c1C`, the Potency entry is “inactive”.

Consider `Cc1cc(=O)[nH]c(=S)[nH]1`, for which the Potency entry was “inactive”.

For `Cc1ccccc1C(OCCN(C)C)c1ccccc1` (centres undefined), the Potency entry is “inactive”.

In the case of `O=S(=O)(O)c1ccc2cc(O)ccc2c1`, the Potency entry is “inactive”.

The target of the next assay is Luciferin 4-monooxygenase (Photinus pyralis) (UniProt P08659). Kind of assay: qHTS assay to identify small molecule inhibitors of firefly luciferase (AID 1224835). Also: nearly all actives have a fitted effect of over 25% in size. The settings on record: purified P. pyralis luciferase, luminescence inhibition; series mostly up to 115 µM. In outline:
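Quantitative HTS format; KM concentrations of both substrates. Purified P. pyralis FLuc activity quantified from luminescence images.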
(In general: qHTS replaces the single test concentration by a dilution series.)
As to `C[C@]12C=CC(=O)C=C1CC[C@@H]1[C@@H]2[C@@H](O)C[C@@]2(C)[C@H]1CC[C@]2(O)C(=O)CO`, the Potency entry was “inactive”.

As to `CC(=O)NS(=O)(=O)c1ccc(N)cc1`, the Potency result is “inactive”.

As to `Nc1ccc(C(=O)O)cc1`, the Potency entry is “inactive”.

Take `O=c1cc[nH]c(=S)[nH]1`: the Potency entry is “inactive”.

Turning to `C/C=C/c1ccc(OC)cc1`, the Potency result is “inactive”.

Consider `CCCCC1C(=O)N(c2ccccc2)N(c2ccccc2)C1=O`, for which the Potency result was “inactive”.

`Cc1ccc(C)c(OCCCC(C)(C)C(=O)O)c1`: the Potency result was “inactive”.

Turning to `O=C(O)CCC(=O)O`, the Potency entry was “inactive”.

For `CC(=O)Nc1nnc(S(N)(=O)=O)s1`, the Potency result is “inactive”.

Consider `COC(=O)[C@H](Cc1ccccc1)NC(=O)[C@@H](N)CC(=O)O` (H-Asp-Phe-OMe), for which the Potency entry is “inactive”.

Consider `CCCC(CCC)C(=O)O`, for which the Potency entry is “inactive”.

Consider `COc1ccc2[nH]cc(CCNC(C)=O)c2c1`, for which the Potency entry is “inactive”.

Consider `CC(=O)OCC(COC(C)=O)OC(C)=O`, for which the Potency entry is “inactive”.

For `Cn1c(=O)c2[nH]cnc2n(C)c1=O`, the Potency result was “inactive”.

Turning to `Nc1ccc(S(=O)(=O)c2ccc(N)cc2)cc1`, the Potency entry was “inactive”.

Take `OC(Cn1cncn1)(Cn1cncn1)c1ccc(F)cc1F`: the Potency entry was “inactive”.

With `C1N2CN3CN1CN(C2)C3`, the Potency entry is “inactive”.

In the case of `CCCN(CCC)S(=O)(=O)c1ccc(C(=O)O)cc1`, the Potency entry was “inactive”.

For the compound `NNC(=O)c1ccncc1`, the Potency entry is “inactive”.

With `Cn1cc[nH]c1=S`, the Potency entry is “inactive”.

Consider `O=C1CN(/N=C/c2ccc([N+](=O)[O-])o2)C(=O)N1`, for which the Potency result was “inactive”.

Turning to `CCCCOC(=O)CC(CC(=O)OCCCC)(OC(C)=O)C(=O)OCCCC`, the Potency entry was “inactive”.

For `CCCCC(CC)COC(=O)/C=C/c1ccc(OC)cc1` (centres undefined), the Potency result is “inactive”.

As to `CC(C)(Oc1ccc(C2CC2(Cl)Cl)cc1)C(=O)O` (centres undefined), the Potency entry was “inactive”.

As for `OCCc1ccccc1`, the Potency result is “inactive”.

On to `NC(N)=NC(=O)c1nc(Cl)c(N)nc1N`, for which the Potency entry is “inactive”.

`NC(=O)c1ccccc1O`: the Potency entry is “inactive”.

With `CC1(C)[C@@H]2CC[C@@]1(C)C(=O)C2`, the Potency entry was “inactive”.

As for `Cc1cc(=O)n(-c2ccccc2)n1C`, the Potency entry is “inactive”.

As to `CCOc1ccc(NC(=O)CC(C)O)cc1` (centres undefined), the Potency result was “inactive”.

Regarding `NC(=O)c1cnccn1`, the Potency result is “inactive”.

Take `O=c1ccc2ccccc2o1`: the Potency entry was “inactive”.

Consider `Cc1noc(NS(=O)(=O)c2ccc(N)cc2)c1C`, for which the Potency result was “inactive”.

For the compound `Cc1cc(=O)[nH]c(=S)[nH]1`, the Potency result was “inactive”.

For the compound `Cc1ccccc1C(OCCN(C)C)c1ccccc1` (centres undefined), the Potency entry is “inactive”.

Regarding `O=S(=O)(O)c1ccc2cc(O)ccc2c1`, the Potency entry is “inactive”.

Tested on in a further assay: not listed separately
Description: qHTS assay to identify small molecule agonists of the constitutive androstane receptor (CAR) signaling pathway - cell viability counter screen (AID 1224836). Also: nearly all actives have a fitted effect of over 45% in size. The settings on record: HepG2-CYP2B6-hCAR viability, CellTiter-Fluor, 23 h, PK11195 added to every well; series mostly up to 92.4 µM. In outline:
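HepG2-CYP2B6-hCAR, 2500 cells/well, 4 h pre-incubation; cpd 15 conc + PK11195 0.75 uM final; 23 h, 37 C/5% CO2; CellTiter-Fluor, fluorescence.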
`C[C@]12C=CC(=O)C=C1CC[C@@H]1[C@@H]2[C@@H](O)C[C@@]2(C)[C@H]1CC[C@]2(O)C(=O)CO`: the Potency entry is “inactive”.

`CC(=O)NS(=O)(=O)c1ccc(N)cc1`: the Potency entry was “inactive”.

Take `Nc1ccc(C(=O)O)cc1`: the Potency result is “inactive”.

Regarding `O=c1cc[nH]c(=S)[nH]1`, the Potency result is “inactive”.

As to `C/C=C/c1ccc(OC)cc1`, the Potency entry is “inactive”.

In the case of `CCCCC1C(=O)N(c2ccccc2)N(c2ccccc2)C1=O`, the Potency result is “inactive”.

`Cc1ccc(C)c(OCCCC(C)(C)C(=O)O)c1`: the Potency entry is “inactive”.

With `CC(=O)Nc1nnc(S(N)(=O)=O)s1`, the Potency entry is “inactive”.

With `COC(=O)[C@H](Cc1ccccc1)NC(=O)[C@@H](N)CC(=O)O` (H-Asp-Phe-OMe), the Potency entry is “inactive”.

As for `CCCC(CCC)C(=O)O`, the Potency result was “inactive”.

For `COc1ccc2[nH]cc(CCNC(C)=O)c2c1`, the Potency entry was “inactive”.

Take `CC(=O)OCC(COC(C)=O)OC(C)=O`: the Potency entry is “inactive”.

With `Cn1c(=O)c2[nH]cnc2n(C)c1=O`, the Potency entry was “inactive”.

On to `Nc1ccc(S(=O)(=O)c2ccc(N)cc2)cc1`, for which the Potency result is “inactive”.

Consider `OC(Cn1cncn1)(Cn1cncn1)c1ccc(F)cc1F`, for which the Potency result was “inactive”.

Take `CCCN(CCC)S(=O)(=O)c1ccc(C(=O)O)cc1`: the Potency result was “inactive”.

`Cn1cc[nH]c1=S`: the Potency entry is “inactive”.

For `CCCCOC(=O)CC(CC(=O)OCCCC)(OC(C)=O)C(=O)OCCCC`, the Potency entry was “inactive”.

Consider `CCCCC(CC)COC(=O)/C=C/c1ccc(OC)cc1` (centres undefined), for which the Potency result was “inactive”.

`CC(C)(Oc1ccc(C2CC2(Cl)Cl)cc1)C(=O)O` (centres undefined): the Potency entry is “inactive”.

As to `OCCc1ccccc1`, the Potency entry was “inactive”.

For `NC(N)=NC(=O)c1nc(Cl)c(N)nc1N`, the Potency entry was “inactive”.

For `NC(=O)c1ccccc1O`, the Potency result is “inactive”.

As to `Cc1cc(=O)n(-c2ccccc2)n1C`, the Potency result was “inactive”.

For the compound `CCOc1ccc(NC(=O)CC(C)O)cc1` (centres undefined), the Potency result is “inactive”.

For the compound `Cc1cc(=O)[nH]c(=S)[nH]1`, the Potency result is “inactive”.

For the compound `O=S(=O)(O)c1ccc2cc(O)ccc2c1`, the Potency entry was “inactive”.

The values are drawn from PubChem BioAssay (Tox21).
